In PubChem BioAssay (NCATS):
Inconclusive results are not listed. A call without a number means that no potency is given here. Calls of active or inactive are those of the source. Calls follow the shape of the dose curve; as a rule, active = well fitted inhibition curve with a large enough effect; inconclusive = small, poorly fitted or top-dose-only effect; inactive = flat fitted curve, though single readings scatter.

The compounds below were run on CP286 (assay: qHTS profiling for inhibitors of Plasmodium falciparum proliferation (AID 504749; also: nearly all actives have a fitted effect of over 60% in size)). Conditions: P. falciparum in erythrocytes, SYBR Green DNA, 72 h; series mostly up to 28.7 µM.
How it was run: (§1)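 Quantitative HTS: compounds pinned into medium, infected erythrocytes added (0.3% parasitemia, 2.5% hematocrit), 72 h culture at 37 C under 5% CO2. Saponin/Triton lysis with SYBR Green I, overnight RT, then fluorescence read.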
Potency is read from the fitted curve at half-maximal effect.

| Compound | Potency |
| --- | --- |
| Cc1ccccc1 | inactive |
| CC1(C)S[C@@H]2[C@H](NC(=O)[C@@H](NC(=O)N3CCNC3=O)c3ccccc3)C(=O)N2[C@H]1C(=O)O | inactive |
| CC1=C(/C=C/C(C)=C/C=C/C(C)=C/C=C/C=C(C)/C=C/C=C(C)/C=C/C2=C(C)CCCC2(C)C)C(C)(C)CCC1 | inactive |
| CCCC(=O)O[C@]1(C(=O)CCl)[C@H](C)C[C@@H]2[C@H]3CCC4=CC(=O)C=C[C@]4(C)[C@@]3(F)C(=O)C[C@@]21C | 2.82 µM (active) |
| CCC(=O)NCCC1CCc2ccc3c(c21)CCO3 (centres undefined) | inactive |
| Cc1cc(C(=O)NNCc2ccccc2)no1 | inactive |
| Cc1ccccc1OCC(O)CNCCOc1ccc(C(N)=O)cc1 (centres undefined) | inactive |
| CCCCCCCCCCCCCC[n+]1ccc(C)cc1 | 1.26 µM (active) |
| COC(F)(F)C(Cl)Cl | inactive |
| CCCCCCCCCCCC[n+]1ccc2ccccc2c1 | 0.224 µM (active) |
| O=C(O)CCC(=O)C(=O)O | inactive |
| O=C(O)CN(CCN(CC(=O)O)CC(=O)O)CC(=O)O | inactive |
| COc1ccc2c3c1O[C@H]1C[C@@H](O)C=C[C@@]31CCN(C)C2 | inactive |
| C=CCSSSCC=C | inactive |
| COC(C(=O)C(O)C(C)O)C1Cc2cc3cc(OC4CC(OC5CC(O)C(O)C(C)O5)C(O)C(C)O4)c(C)c(O)c3c(O)c2C(=O)C1OC1CC(OC2CC(OC3CC(C)(O)C(O)C(C)O3)C(O)C(C)O2)C(O)C(C)O1 (centres undefined) | 0.126 µM (active) |
| CCNC(=O)[C@@H]1CCCN1C(=O)[C@H](CCCN=C(N)N)NC(=O)[C@H](CC(C)C)NC(=O)[C@@H](Cc1c[nH]c2ccccc12)NC(=O)[C@H](Cc1ccc(O)cc1)NC(=O)[C@H](CO)NC(=O)[C@H](Cc1c[nH]c2ccccc12)NC(=O)[C@H](Cc1cnc[nH]1)NC(=O)[C@@H]1CCC(=O)N1 | 3.16 µM (active) |
| O=C(COc1ccc(Cl)cc1)OCCNC12CC3CC(CC(C3)C1)C2 | inactive |
| CCCCCCCC/C=C\CCCCCCCC(=O)O | inactive |
| CC(C)(C)C(=O)OCOC(=O)[C@@H]1N2C(=O)[C@@H](N=CN3CCCCCC3)[C@H]2SC1(C)C | inactive |
| CCOC(C)=O | inactive |
| CCCCCCC(O)C/C=C/CCCCCCCC(=O)O (centres undefined) | inactive |
| CN1C(=O)CN2CCc3ccccc3C2c2cc(Cl)ccc21 (centres undefined) | inactive |
| Cc1c(C)c2c(c(C)c1O)CC[C@@](C)(CCC[C@H](C)CCC[C@H](C)CCCC(C)C)O2 | inactive |
| CC(C(=O)O)c1ccc(N2Cc3ccccc3C2=O)cc1 (centres undefined) | inactive |
| COC(=O)[C@H]1[C@H]2C[C@@H]3c4[nH]c5ccccc5c4CCN3C[C@H]2C[C@@H](OC(=O)c2cc(OC)c(OC)c(OC)c2)[C@@H]1OC | 0.282 µM (active) |
| O=S(=O)(O)O | inactive |
| CC(C)N=c1cc2n(-c3ccc(Cl)cc3)c3ccccc3nc-2cc1Nc1ccc(Cl)cc1 | 3.55 µM (active) |
| O=S(=O)(O)c1ccc2c(N=Nc3ccc(S(=O)(=O)O)c4ccccc34)c(O)c(S(=O)(=O)O)cc2c1 | inactive |
| C[C@]12CCC(=O)C=C1CC[C@@H]1[C@@H]2[C@@H](O)C[C@@]2(C)[C@H]1CC[C@]2(O)C(=O)COP(=O)(O)O | inactive |
| CCN(CC)Cc1cc(Nc2ccnc3cc(Cl)ccc23)ccc1O | 0.0316 µM (active) |

These compounds were tested on CP291 in the same assay as above. Conditions: P. falciparum in erythrocytes, SYBR Green DNA, 72 h; series mostly up to 28.7 µM.
How it was run: as §1

| Compound | Potency |
| --- | --- |
| Cc1ccccc1 | inactive |
| CC1(C)S[C@@H]2[C@H](NC(=O)[C@@H](NC(=O)N3CCNC3=O)c3ccccc3)C(=O)N2[C@H]1C(=O)O | inactive |
| CC1=C(/C=C/C(C)=C/C=C/C(C)=C/C=C/C=C(C)/C=C/C=C(C)/C=C/C2=C(C)CCCC2(C)C)C(C)(C)CCC1 | inactive |
| CCCC(=O)O[C@]1(C(=O)CCl)[C@H](C)C[C@@H]2[C@H]3CCC4=CC(=O)C=C[C@]4(C)[C@@]3(F)C(=O)C[C@@]21C | 4.26 µM (active) |
| CCC(=O)NCCC1CCc2ccc3c(c21)CCO3 (centres undefined) | inactive |
| Cc1cc(C(=O)NNCc2ccccc2)no1 | inactive |
| Cc1ccccc1OCC(O)CNCCOc1ccc(C(N)=O)cc1 (centres undefined) | inactive |
| CCCCCCCCCCCCCC[n+]1ccc(C)cc1 | 4.26 µM (active) |
| COC(F)(F)C(Cl)Cl | inactive |
| CCCCCCCCCCCC[n+]1ccc2ccccc2c1 | 1.2 µM (active) |
| O=C(O)CN(CCN(CC(=O)O)CC(=O)O)CC(=O)O | inactive |
| COc1ccc2c3c1O[C@H]1C[C@@H](O)C=C[C@@]31CCN(C)C2 | inactive |
| C=CCSSSCC=C | inactive |
| COC(C(=O)C(O)C(C)O)C1Cc2cc3cc(OC4CC(OC5CC(O)C(O)C(C)O5)C(O)C(C)O4)c(C)c(O)c3c(O)c2C(=O)C1OC1CC(OC2CC(OC3CC(C)(O)C(O)C(C)O3)C(O)C(C)O2)C(O)C(C)O1 (centres undefined) | 1.69 µM (active) |
| CCNC(=O)[C@@H]1CCCN1C(=O)[C@H](CCCN=C(N)N)NC(=O)[C@H](CC(C)C)NC(=O)[C@@H](Cc1c[nH]c2ccccc12)NC(=O)[C@H](Cc1ccc(O)cc1)NC(=O)[C@H](CO)NC(=O)[C@H](Cc1c[nH]c2ccccc12)NC(=O)[C@H](Cc1cnc[nH]1)NC(=O)[C@@H]1CCC(=O)N1 | 7.57 µM (active) |
| O=C(COc1ccc(Cl)cc1)OCCNC12CC3CC(CC(C3)C1)C2 | inactive |
| CCCCCCCC/C=C\CCCCCCCC(=O)O | inactive |
| CC(C)(C)C(=O)OCOC(=O)[C@@H]1N2C(=O)[C@@H](N=CN3CCCCCC3)[C@H]2SC1(C)C | inactive |
| CCOC(C)=O | inactive |
| CCCCCCC(O)C/C=C/CCCCCCCC(=O)O (centres undefined) | inactive |
| CN1C(=O)CN2CCc3ccccc3C2c2cc(Cl)ccc21 (centres undefined) | inactive |
| Cc1c(C)c2c(c(C)c1O)CC[C@@](C)(CCC[C@H](C)CCC[C@H](C)CCCC(C)C)O2 | inactive |
| CC(C(=O)O)c1ccc(N2Cc3ccccc3C2=O)cc1 (centres undefined) | inactive |
| COC(=O)[C@H]1[C@H]2C[C@@H]3c4[nH]c5ccccc5c4CCN3C[C@H]2C[C@@H](OC(=O)c2cc(OC)c(OC)c(OC)c2)[C@@H]1OC | 0.675 µM (active) |
| O=S(=O)(O)O | inactive |
| CC(C)N=c1cc2n(-c3ccc(Cl)cc3)c3ccccc3nc-2cc1Nc1ccc(Cl)cc1 | inactive |
| O=S(=O)(O)c1ccc2c(N=Nc3ccc(S(=O)(=O)O)c4ccccc34)c(O)c(S(=O)(=O)O)cc2c1 | inactive |
| C[C@]12CCC(=O)C=C1CC[C@@H]1[C@@H]2[C@@H](O)C[C@@]2(C)[C@H]1CC[C@]2(O)C(=O)COP(=O)(O)O | inactive |
| CCN(CC)Cc1cc(Nc2ccnc3cc(Cl)ccc23)ccc1O | 0.0455 µM (active) |
